Assay outcomes as filed in PubChem BioAssay.
This is a sample that favours compounds with a hit; in the whole collection about 7.9% have one here.
LASV entry inh = inhibitors of Lassa virus binding or cell entry; Lassa virus pseudotype entry inhibition, cell reporter; Potency, µM (top dose mostly 37.9 µM), for the others: at the highest dose activity change, negative = inhibition, most hits filed as inhibitors; 300,000 tested, 1.2% active; AID 540256; calls by dose curve; tested in HEK293 cells; further: potency means the concentration at half of the fitted maximal effect; nearly all actives have a fitted effect of over 50% in size
HCMV antiviral = human cytomegalovirus inhibition; HFF cells, HCMV-luciferase reporter, 72 h; stronger effect = lower value; activity change, negative = inhibition, % at 57.5 µM; 410,000 tested, 4.5% active; in the data active means activity change below about -60%; inconclusive means no clear call, values can overlap the other calls; inactive means above about -39%
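Luciferase read-out from HCMV-luciferase-infected HFFs (MOI 1 PFU/cell) 72 h post infection at 37C; compounds added after 16 h cell attachment; activity normalized between buffer-only basal and Salinomycin (10uM) inhibitor controls.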
Marburg entry inh = inhibitors of Marburg virus binding or cell entry; Marburg virus pseudotyped entry inhibition, cell reporter; Potency, µM (top dose mostly 37.8 µM), inactives show top-dose activity change, negative = inhibition, actives largely listed as inhibitors; 300,000 tested, 1.8% active; calls by dose curve; tested in HEK293 cells; further: potency means the concentration at half of the fitted maximal effect
HCV inhibitor = inhibitors of hepatitis C virus infection | 340,000 tested, 3.4% active | Potency, µM (top dose mostly 41.8 µM), without a hit: top-dose activity change, negative = inhibition, usual class: inhibitors | Huh7.5.1 HCVcc-Cre infection, luciferase reporter, 44 h; active means well fitted inhibition curve with a large enough effect; inconclusive means small, poorly fitted or top-dose-only effect, or another doubt; inactive means no such curve, though single readings can be large or run the other way; further: potency means the concentration at half of the fitted maximal effect
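After 44 h co-culture of compound, cells and HCVcc-Cre (~0.5 moi), substrate is added for 15 min at room temperature and luciferase measured over 15 sec. Cells were seeded at 1,000/well and pre-cultured 4 h.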
FMDV antiviral = foot and mouth disease virus antiviral activity; AID 1159524; 410,000 tested, 1.2% active; FMDV antiviral cell-based qHTS; Potency, µM (doses to about 57.9 µM), for the others: at the highest dose activity change, negative = inhibition, usual class: inhibitors; calls by dose curve; tested in HEK293T cells; further: read-out not given here; potency means the concentration at half of the fitted maximal effect; nearly all actives have a fitted effect of over 45% in size
Active calls of the source: *; [ ] = another dose, or the depositor's remark. On the % scale 0 is the no-effect control and ±100 the full control effect.

What do the screens show for `CSc1nc(N(CCO)CCO)c2sc3nc(-c4ccco4)c4c(c3c2n1)CCC4`?
LASV entry inh: -3.8%; HCMV antiviral: -6.1; Marburg entry inh: inconclusive; HCV inhibitor: 6.31µM*; FMDV antiviral: -29.0%

What do the screens show for `CN(C1CCCCC1)S(=O)(=O)c1ccc(NC(=O)C2CCCCC2)cc1`?
LASV entry inh: inconclusive; HCMV antiviral: 23.3; Marburg entry inh: inconclusive; HCV inhibitor: 14.1µM*; FMDV antiviral: -22.3%

What do the screens show for `OCC1OC(n2cnc3c(SCc4ccccc4)nc(F)nc32)C(O)C1O` (stereo not drawn)?
LASV entry inh: 3.7%; HCMV antiviral: 13.0; Marburg entry inh: -22.4%; HCV inhibitor: 2.5%; FMDV antiviral: -4.8%

How did COc1cc(C(=O)N2C(=O)CCC2=O)cc(OC)c1OC do in these assays?
LASV entry inh: -8.1%; HCMV antiviral: 52.2; Marburg entry inh: -0.3%; HCV inhibitor: 0.5%; FMDV antiviral: 1.2%

Results for CCOc1ccc(C(=O)NC(=S)Nc2ccccc2N2CCC(C)CC2)cc1[N+](=O)[O-] ?
LASV entry inh: -23.2%; HCMV antiviral: -96.8*; Marburg entry inh: inconclusive; HCV inhibitor: inconclusive; FMDV antiviral: inconclusive

What do the screens show for `CCN(CC)C(=O)c1cccc(-c2csc(C(C)(O)c3ccncc3)n2)c1` (stereo not drawn)?
HCMV antiviral: -31.6; FMDV antiviral: 25.1µM*

Results for CCC1(O)CC2CN(CCc3c([nH]c4ccccc34)C(C(=O)OC)(c3cc4c(cc3OC)N(C=O)C3C(O)(C(=O)OC)C(OC(C)=O)C5(CC)C=CCN6CCC43C65)C2)C1 (stereo not drawn) ?
LASV entry inh: inconclusive; HCMV antiviral: -87.8*; Marburg entry inh: inconclusive; HCV inhibitor: 0.0%; FMDV antiviral: -1.4%

Results for COc1ccc2cc3cc(C(=O)NCCc4ccc(OC)c(OC)c4)oc3nc2c1 ?
LASV entry inh: inconclusive; HCMV antiviral: -29.8; Marburg entry inh: inconclusive; HCV inhibitor: inconclusive; FMDV antiviral: 8.91µM*

Results for Cc1ccc2nc(SC(C)C(=O)Nc3cccc([N+](=O)[O-])c3)[nH]c2c1 (stereo not drawn) ?
LASV entry inh: -10.8%; HCMV antiviral: -67.5*; Marburg entry inh: inconclusive; HCV inhibitor: inconclusive; FMDV antiviral: inconclusive

How did CC(C)C[C@H]1CNC(=S)N1CC1CCCN1C[C@H](CC(C)C)N1C[C@H](Cc2ccccc2)N(CC2CCCCCC2)C1=S (stereo partly drawn) do in these assays?
HCMV antiviral: -16.5; HCV inhibitor: 26.2%; FMDV antiviral: -28.0%

What do the screens show for `COc1ccccc1-c1sc2ccccc2c1-c1ccc2c(c1)OCO2`?
HCMV antiviral: -7.8; HCV inhibitor: inconclusive; FMDV antiviral: -11.4%

How did CCCCOc1ccc(NC(=O)CN2CCN(C(=O)OCC)CC2)cc1 do in these assays?
LASV entry inh: 3.55µM*; HCMV antiviral: 0.3; Marburg entry inh: 0.1%; HCV inhibitor: -3.7%; FMDV antiviral: -27.2%

Results for COc1ccc(CN(C)CCCn2cnc3c(OCc4ccccc4)ncnc32)cc1 ?
HCMV antiviral: -97.3*; HCV inhibitor: -13.1%[8.37 µM]; FMDV antiviral: -20.1%

How did Cc1cc(SCC(=O)Nc2nsc(-c3ccc(C(C)(C)C)cc3)n2)nc2ccccc12 do in these assays?
LASV entry inh: -22.9%[46.1 µM]; HCMV antiviral: 288.6; Marburg entry inh: 22.9%[46.1 µM]; FMDV antiviral: 10.0%

How did COCc1ccc(CN2CCOc3c(cc(-c4ccc(SC)cc4)cc3OC)C2)o1 do in these assays?
FMDV antiviral: -3.4%

How did Cc1cc(NC(=O)COC(=O)c2c(C)nn(-c3ccccc3)c2C)no1 do in these assays?
LASV entry inh: 18.3µM*; HCMV antiviral: -7.3; Marburg entry inh: inconclusive; HCV inhibitor: -29.0%; FMDV antiviral: -13.5%

Results for Cc1ccc(OCCn2c(C3CC(=O)N(Cc4ccc(F)cc4)C3)nc3ccccc32)c(C)c1 (stereo not drawn) ?
LASV entry inh: inconclusive; HCMV antiviral: -91.6*; Marburg entry inh: inconclusive; FMDV antiviral: -28.1%

Results for CC(/C=C/c1ccccc1)=N\NC(=S)NC(C)C ?
LASV entry inh: inconclusive; HCMV antiviral: -29.1; Marburg entry inh: inconclusive; HCV inhibitor: inconclusive; FMDV antiviral: -24.5%

Results for CC(=O)N1CCOc2ccc(S(=O)(=O)N3CCC(C(=O)NCc4ccc(Cl)cc4)CC3)cc21 ?
HCMV antiviral: -14.7; FMDV antiviral: -21.2%

What do the screens show for `COc1cc(C2C(=O)N(C3CCCCCC3)CC(=O)N2CCC2=CCCCC2)ccc1OC(C)C` (stereo not drawn)?
LASV entry inh: inconclusive; HCMV antiviral: 25.0; FMDV antiviral: -11.2%

How did O=C1c2ccccc2C(=O)c2c(NCCCN(CCO)CCO)cccc21 do in these assays?
LASV entry inh: 6.3%; HCMV antiviral: -102.8*; Marburg entry inh: inconclusive; HCV inhibitor: 14.1µM*; FMDV antiviral: inconclusive

What do the screens show for `COc1ccc(CCNc2ncnc3cc(OC)c(OC)cc23)cc1OC`?
LASV entry inh: inconclusive; HCMV antiviral: -21.3; Marburg entry inh: inconclusive; HCV inhibitor: 10µM*; FMDV antiviral: 20µM*

What do the screens show for `Cc1cccc(C(=O)Nc2nnc(-c3ccncc3)o2)c1`?
LASV entry inh: -0.2%[46.1 µM]; HCMV antiviral: 19.0; Marburg entry inh: inconclusive; HCV inhibitor: 4.8%; FMDV antiviral: 13.4%

What do the screens show for `COc1ccc(CNC(=O)c2ccc(N3CCC4(CC3)CC(c3ccc(Cl)cc3)=NO4)c([N+](=O)[O-])c2)cc1`?
HCMV antiviral: inconclusive; HCV inhibitor: 0.891µM*; FMDV antiviral: inconclusive

What do the screens show for `CCOC(=O)c1cc2c(=O)n3ccccc3nc2n(Cc2ccco2)c1=NC(=O)c1cccnc1`?
LASV entry inh: inconclusive; HCMV antiviral: -15.9; Marburg entry inh: 7.3µM*; HCV inhibitor: 1.6%; FMDV antiviral: -1.6%

How did CCCC(=O)Nc1cccc(NC(=O)c2ccccc2Br)c1 do in these assays?
LASV entry inh: -5.2%; HCMV antiviral: 28.4; Marburg entry inh: -8.3%; HCV inhibitor: inconclusive; FMDV antiviral: -10.6%

What do the screens show for `Cc1cccc(C(=O)Nc2nc(-c3nnn(-c4cc(F)ccc4F)c3C)ns2)c1`?
LASV entry inh: inconclusive; HCMV antiviral: -26.1; FMDV antiviral: -15.5%

What do the screens show for `Cc1ccc(N2CCN(C(=O)C3CCCN(c4ncnc5c4nc4n5CCCCC4)C3)CC2)c(C)c1` (stereo not drawn)?
HCMV antiviral: 21.1; HCV inhibitor: 11.6%; FMDV antiviral: inconclusive

How did Cc1cc(C(=O)COc2ccc(F)cc2Br)c(C)n1C1CC1 do in these assays?
LASV entry inh: -10.3%; HCMV antiviral: inconclusive; Marburg entry inh: -14.8%; HCV inhibitor: inconclusive; FMDV antiviral: 3.1%

Results for CN(CCCNC(=O)Cn1c(=O)c2cccn2c2ccccc21)Cc1ccccc1 ?
HCMV antiviral: -88.3*; HCV inhibitor: -7.6%; FMDV antiviral: 0.0%

How did CCOc1c(Br)cc(CNC2CCCCCCC2)cc1OC do in these assays?
HCMV antiviral: -10.7; HCV inhibitor: 11.2µM*; FMDV antiviral: inconclusive
